# Experimental data: the supplement of paper PMC10849652
# Of roughly 8,800 targets only a part is listed; those with a hit were picked by preference. About 0.5% of all pairs of compound and target were hits. Unmarked numbers belong to inactive results.
# Legend:
# Assay in all cases: log2 fold change, soluble protein after heating vs DMSO (PISA); higher = thermal stabilisation; K562 lysate, 10 uM; active = over 0.2 and 3.5 SD of the protein, either way, in both replicates (recomputed)
# [1] = compound: C#Cc1cccc(Nc2ncnc3cc(OCCOC)c(OCCOC)cc23)c1 [erlotinib]
# Procedure, shortened: (§1)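 A 30 min treatment with 10 μM compound was applied to crude K562 extract at 1 mg/mL protein in PBS pH 7.4 with 1 mM MgCl2. Heating for 3 min spanned 48°C-58°C, after which aliquots were pooled, adjusted to 0.5% NP-40 at 4°C and spun at 21,000xg for 90 min. TMTpro 16plex LC-MS/MS of the supernatant, with channel sums equalised, gave values recorded as log-two fold change in thermal stability against solvent controls, from duplicates.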
# [2] = compound: C1=CC(=CC=C1C2=NC3=C(N2)C=C(C=C3)C(=O)N)OC4=CC=C(C=C4)Cl
# Procedure, shortened: as §1
# [3] = compound: C1=CC2=NC=CN=C2C=C1/C=C/3\C(=O)NC(=O)S3
# Procedure, shortened: as §1
# [4] = compound: C1=CC=C(C=C1)C2=NC(=C(N2)C3=CC=NC=C3)C4=CC(=C(C=C4)Cl)O
# Procedure, shortened: as §1
# [5] = compound: C1COCCN1CCN2C3=CC=CC=C3N=C2NC(=O)C4=CC(=CC=C4)[N+](=O)[O-] [IRAK-1-4 Inhibitor I]
# Procedure, shortened: as §1
# [6] = compound: C=CC(=O)N1CCC[C@@H](n2nc(-c3ccc(Oc4ccccc4)cc3)c3c(N)ncnc32)C1 [ibrutinib]
# Procedure, shortened: as §1
# [7] = compound: CC(C)(C)Cn1c(N)nc2ccc(-c3[nH]c(C(C)(C)C)nc3-c3ccc(F)cc3)nc21 [ralimetinib]
# Procedure, shortened: as §1
# [8] = compound: CC(C)(O)CC(=O)NCCn1ccc2ncnc(Nc3ccc(Oc4cccc(C(F)(F)F)c4)c(Cl)c3)c21
# Procedure, shortened: as §1
# [9] = compound: CC(C)C1=C2N=C(C=C(N2N=C1)NCC3=CC=CC=C3)NCCCCCCN
# Procedure, shortened: as §1
# [10] = compound: CC1=C(C2=C(C=C1)C(=O)C3=CC=CC=C3N2CCCN)C
# Procedure, shortened: as §1
# [11] = compound: CC1=C(C=C(C=C1)NC(=O)C2=CC(=CC=C2)C(C)(C)C#N)NC3=CC4=C(C=C3)N=CN(C4=O)C
# Procedure, shortened: as §1
# [12] = compound: CC1=C(C=C(C=C1)NC(=O)C2=CC(=CC=C2)N(C)C)NC(=O)C3=CC=C(C=C3)O
# Procedure, shortened: as §1
# [13] = compound: C1CCN(C1)C(=O)NC2=CC=CC(=C2)NC3=NC=C(C(=N3)NCCC4=CN=CN4)Br
# Procedure, shortened: as §1
# [14] = compound: C1CN(CCC1(CC2=CC=C(C=C2)Cl)N)C3=NC=NC4=C3C=CN4
# Procedure, shortened: as §1
# [15] = compound: C/C(=N\NC(=O)C1=CC(=CC=C1)S(=O)(=O)N2CCOCC2)/C3=C(C=CC(=C3)Cl)O
# Procedure, shortened: as §1
# [16] = compound: C1=CC2=C(C=CC(=C2)/C=C\3/C(=O)NC(=NCC4=CC=CS4)S3)N=C1
# Procedure, shortened: as §1
# [17] = compound: C1=CC=C2C(=C1)C3=NNC4=CC=CC(=C43)C2=O
# Procedure, shortened: as §1
# [18] = compound: CC(=O)c1cnc2ccc(-c3cc(Cl)c(O)c(Cl)c3)nc2c1N[C@H]1CC[C@H](CN(C)C)CC1
# Procedure, shortened: as §1
# [19] = compound: CC1=CC=C(C=C1)SC2=C3C=C(SC3=CN=C2)C(=O)N
# Procedure, shortened: as §1
# [20] = compound: CC1=C(C(CC(=O)N1)C2=CC=C(C=C2)C(F)(F)F)C(=O)NC3=C(C=C4C(=C3)C=NN4)F
# Procedure, shortened: as §1
# UniProt P13994, sequence (P13994 whole entry, looked up): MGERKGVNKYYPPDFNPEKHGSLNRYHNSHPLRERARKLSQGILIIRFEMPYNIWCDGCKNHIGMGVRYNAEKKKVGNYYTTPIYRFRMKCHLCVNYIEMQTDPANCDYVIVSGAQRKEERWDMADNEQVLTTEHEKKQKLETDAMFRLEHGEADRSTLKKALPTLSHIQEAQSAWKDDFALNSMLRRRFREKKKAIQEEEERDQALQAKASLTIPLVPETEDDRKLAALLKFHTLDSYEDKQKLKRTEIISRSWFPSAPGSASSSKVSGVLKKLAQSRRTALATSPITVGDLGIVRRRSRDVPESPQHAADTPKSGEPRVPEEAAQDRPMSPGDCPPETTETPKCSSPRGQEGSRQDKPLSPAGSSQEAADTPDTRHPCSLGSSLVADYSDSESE
# UniProt O95260, sequence (O95260 whole entry, looked up): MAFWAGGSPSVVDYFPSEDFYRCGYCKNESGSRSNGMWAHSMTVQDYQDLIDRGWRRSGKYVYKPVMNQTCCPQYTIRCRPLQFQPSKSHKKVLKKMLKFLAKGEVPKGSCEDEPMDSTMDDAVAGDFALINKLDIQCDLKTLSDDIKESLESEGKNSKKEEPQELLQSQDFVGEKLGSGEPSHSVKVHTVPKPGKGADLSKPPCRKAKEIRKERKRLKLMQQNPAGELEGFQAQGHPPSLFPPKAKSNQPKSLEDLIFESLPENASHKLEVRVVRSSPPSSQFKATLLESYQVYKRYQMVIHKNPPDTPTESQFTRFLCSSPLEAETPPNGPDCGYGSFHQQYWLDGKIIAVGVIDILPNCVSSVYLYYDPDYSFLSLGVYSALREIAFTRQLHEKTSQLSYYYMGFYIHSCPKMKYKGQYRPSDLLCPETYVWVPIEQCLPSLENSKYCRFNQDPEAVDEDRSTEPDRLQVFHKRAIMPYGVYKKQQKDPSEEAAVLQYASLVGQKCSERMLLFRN
# UniProt P30304, sequence (P30304 whole entry, looked up): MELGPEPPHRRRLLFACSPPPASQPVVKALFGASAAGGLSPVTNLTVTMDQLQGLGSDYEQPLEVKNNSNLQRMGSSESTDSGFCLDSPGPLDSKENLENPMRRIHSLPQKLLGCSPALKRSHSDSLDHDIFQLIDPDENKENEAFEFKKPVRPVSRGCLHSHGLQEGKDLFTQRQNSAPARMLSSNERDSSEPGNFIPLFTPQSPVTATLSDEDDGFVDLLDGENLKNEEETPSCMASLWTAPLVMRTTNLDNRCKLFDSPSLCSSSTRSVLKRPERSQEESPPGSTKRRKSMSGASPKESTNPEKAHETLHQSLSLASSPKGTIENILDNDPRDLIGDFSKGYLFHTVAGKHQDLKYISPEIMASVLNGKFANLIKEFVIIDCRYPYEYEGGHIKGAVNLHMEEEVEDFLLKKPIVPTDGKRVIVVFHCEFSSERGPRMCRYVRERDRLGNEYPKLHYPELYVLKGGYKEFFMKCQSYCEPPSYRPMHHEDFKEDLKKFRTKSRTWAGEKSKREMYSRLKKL
# UniProt Q9BRD0, sequence (Q9BRD0 whole entry, looked up): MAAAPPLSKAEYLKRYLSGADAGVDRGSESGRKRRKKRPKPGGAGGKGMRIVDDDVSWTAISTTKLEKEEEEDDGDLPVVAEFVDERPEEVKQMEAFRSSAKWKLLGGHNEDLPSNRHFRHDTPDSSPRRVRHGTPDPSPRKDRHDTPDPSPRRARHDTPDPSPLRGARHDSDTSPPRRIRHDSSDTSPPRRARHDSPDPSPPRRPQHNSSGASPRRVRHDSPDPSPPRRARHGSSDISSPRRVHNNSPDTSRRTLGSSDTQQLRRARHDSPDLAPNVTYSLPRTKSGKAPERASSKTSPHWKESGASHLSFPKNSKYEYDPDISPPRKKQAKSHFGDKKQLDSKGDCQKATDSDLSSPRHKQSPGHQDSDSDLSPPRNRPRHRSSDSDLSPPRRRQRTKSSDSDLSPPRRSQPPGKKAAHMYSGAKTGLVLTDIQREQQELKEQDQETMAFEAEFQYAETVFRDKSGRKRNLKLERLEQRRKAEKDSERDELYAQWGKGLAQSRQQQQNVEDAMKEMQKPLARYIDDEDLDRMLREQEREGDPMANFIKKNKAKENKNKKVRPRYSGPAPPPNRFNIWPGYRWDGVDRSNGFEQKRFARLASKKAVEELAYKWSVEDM
# UniProt P25440, sequence (P25440 whole entry, looked up): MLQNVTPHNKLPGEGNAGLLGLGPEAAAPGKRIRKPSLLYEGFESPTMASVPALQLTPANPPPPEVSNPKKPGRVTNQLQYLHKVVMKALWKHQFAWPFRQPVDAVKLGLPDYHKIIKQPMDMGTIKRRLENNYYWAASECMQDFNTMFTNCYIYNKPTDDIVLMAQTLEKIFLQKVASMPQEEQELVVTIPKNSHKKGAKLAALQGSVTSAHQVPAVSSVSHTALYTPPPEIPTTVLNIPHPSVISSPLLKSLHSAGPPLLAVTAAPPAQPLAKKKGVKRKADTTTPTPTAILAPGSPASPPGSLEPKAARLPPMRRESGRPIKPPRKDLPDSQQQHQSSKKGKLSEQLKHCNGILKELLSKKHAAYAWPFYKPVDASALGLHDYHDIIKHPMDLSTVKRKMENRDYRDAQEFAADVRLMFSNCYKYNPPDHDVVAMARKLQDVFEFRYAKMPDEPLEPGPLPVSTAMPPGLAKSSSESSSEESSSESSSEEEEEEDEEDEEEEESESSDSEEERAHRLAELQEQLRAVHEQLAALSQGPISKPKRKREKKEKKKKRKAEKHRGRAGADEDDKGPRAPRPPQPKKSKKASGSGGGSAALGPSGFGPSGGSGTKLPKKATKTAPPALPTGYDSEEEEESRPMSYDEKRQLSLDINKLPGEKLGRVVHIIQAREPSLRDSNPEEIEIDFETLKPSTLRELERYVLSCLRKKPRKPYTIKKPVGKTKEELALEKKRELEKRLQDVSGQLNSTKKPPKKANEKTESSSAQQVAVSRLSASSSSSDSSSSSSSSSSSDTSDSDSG
# UniProt P0DMB2, sequence (P0DMB2 whole entry, looked up): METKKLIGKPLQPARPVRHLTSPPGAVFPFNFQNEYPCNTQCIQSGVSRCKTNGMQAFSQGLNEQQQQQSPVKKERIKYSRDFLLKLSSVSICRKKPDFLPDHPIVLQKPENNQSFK
# UniProt Q96LT7, sequence (Q96LT7 whole entry, looked up): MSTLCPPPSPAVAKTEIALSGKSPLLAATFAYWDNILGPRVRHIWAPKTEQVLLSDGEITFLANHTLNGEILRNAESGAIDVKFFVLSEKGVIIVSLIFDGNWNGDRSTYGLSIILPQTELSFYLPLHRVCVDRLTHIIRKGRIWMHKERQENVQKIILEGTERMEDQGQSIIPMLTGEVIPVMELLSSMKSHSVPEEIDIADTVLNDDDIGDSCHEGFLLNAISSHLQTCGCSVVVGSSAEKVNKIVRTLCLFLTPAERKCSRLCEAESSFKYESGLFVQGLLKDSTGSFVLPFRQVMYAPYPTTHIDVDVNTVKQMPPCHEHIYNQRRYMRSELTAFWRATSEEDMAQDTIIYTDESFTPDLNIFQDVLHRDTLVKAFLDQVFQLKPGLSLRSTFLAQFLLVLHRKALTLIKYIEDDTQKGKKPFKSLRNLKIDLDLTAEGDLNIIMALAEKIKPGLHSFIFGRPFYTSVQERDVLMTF
# UniProt Q6P4H8, sequence (Q6P4H8 whole entry, looked up): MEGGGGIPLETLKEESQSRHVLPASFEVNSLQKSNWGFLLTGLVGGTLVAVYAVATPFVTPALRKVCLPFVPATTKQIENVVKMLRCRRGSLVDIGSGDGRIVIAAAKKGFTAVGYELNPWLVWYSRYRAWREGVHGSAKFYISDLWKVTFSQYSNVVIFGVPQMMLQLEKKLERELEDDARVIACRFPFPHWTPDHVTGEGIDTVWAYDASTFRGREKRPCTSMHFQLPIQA
# UniProt Q96L58, sequence (Q96L58 whole entry, looked up): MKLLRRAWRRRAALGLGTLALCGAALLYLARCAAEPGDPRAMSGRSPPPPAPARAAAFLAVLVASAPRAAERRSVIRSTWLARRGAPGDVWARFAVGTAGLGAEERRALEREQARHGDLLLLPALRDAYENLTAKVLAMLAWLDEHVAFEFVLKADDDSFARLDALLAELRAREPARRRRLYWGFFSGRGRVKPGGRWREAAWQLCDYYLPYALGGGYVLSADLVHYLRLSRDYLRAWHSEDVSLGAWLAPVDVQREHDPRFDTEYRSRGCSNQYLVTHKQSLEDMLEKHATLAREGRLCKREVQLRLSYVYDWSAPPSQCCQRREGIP
Target,log2 fold change [1],log2 fold change [2],log2 fold change [3],log2 fold change [4],log2 fold change [5],log2 fold change [6],log2 fold change [7],log2 fold change [8],log2 fold change [9],log2 fold change [10],log2 fold change [11],log2 fold change [12],log2 fold change [13],log2 fold change [14],log2 fold change [15],log2 fold change [16],log2 fold change [17],log2 fold change [18],log2 fold change [19],log2 fold change [20]
B3GALT6 (UniProt Q96L58),0.074,-0.04,0.022,-0.028,-0.049,-0.025,0.065,0.23,-0.025,-0.112,-0.168,-0.046,,,,,,,,
ATPSCKMT (UniProt Q6P4H8),,,0,0.075,-0.046,-0.042,-0.15,0.088,,0.019,-0.015,-0.001,-0.074,-0.006,,,,,,
CAPNS1 (UniProt K7ES78),0.193,0.019,,-0.048,-0.09,,0.061,-0.196,-0.101,0.025,0.148,-0.105,,,-0.23,-0.275,0.047,0.028,-0.075,
CCDC130 (UniProt P13994),-0.045,0.28,0.032,-0.224,0.025,-0.232,0.181,0.077,-0.112,,0.252,0.072,-0.152,-0.016,,,,,,
CARHSP1 (UniProt H3BNU9),,,-0.215,,,0.147,,,,,,,,,,,,-0.005,0.107,-0.107
C9orf72 (UniProt Q96LT7),-0.043,0.056,-0.01,-0.041,-0.042,-0.079,-0.011,-0.021,0.025,0.014,-0.003,-0.023,0.056,-0.068,,,,-0.004,0.038,-0.066
CDC25A (UniProt P30304),0.016,0.085,,0,0.052,,0.014,-0.044,0.019,0.012,0.087,0.015,,,,,,-0.009,0.002,-0.017
CANX (UniProt D6RHJ3),,,,,,,,,,,,,,,-0.321,0.031,-0.022,-0.013,-0.008,0.021
CDK2 (UniProt P24941),-0.026,0.051,-0.003,0.008,0.014,-0.031,-0.038,0.006,-0.036,-0.016,-0.017,-0.003,0.135,0.004,-0.152,,0.237,0.362 (active),-0.015,-0.026
"CHD4, A0A2R8Y521",,,,0.259,0.178,,-0.175,-0.011,,0.191,,0.228,-0.033,0.261,,,,-0.049,0.314,-0.19
ATG4D (UniProt Q86TL0),,,0.072,0.049,-0.142,-0.086,0.049,0.074,,0.319,-0.096,-0.052,0.047,-0.074,,,,,,
BRD2 isoform 2 (UniProt P25440),-0.039,0.02,0,0.109,0.003,0.074,-0.056,0.021,0.26,0.008,0.056,0.049,-0.134,-0.114,,0.036,-0.014,-0.041,0.105,-0.025
BUD13 (UniProt Q9BRD0),-0.04,-0.02,0.054,0.054,-0.066,0.07,0.033,0.034,-0.051,-0.219,0.013,-0.013,-0.046,-0.162,,,,,,-0.051
ATE1 (UniProt O95260),,,0.005,,,0.081,,,,,-0.101,,,,,,,-0.025,-0.022,
CAPNS1 (UniProt U3KPR7),,,-0.105,,,0.034,,,,,,,,,,,,-0.007,0.099,0.155
CAD (UniProt H7BZB3),0.126,-0.28,,,,,,,-0.073,,,,-0.035,-0.007,-0.127,-0.069,-0.034,,,
C8orf88 (UniProt P0DMB2),-0.006,-0.185,0.028,-0.003,-0.013,-0.004,0.06,0.047,-0.05,0.006,0.052,0.022,,,,,,,,
